# Hits are enriched below; roughly 2.6% of the tested compounds scored in any of these assays.
# Bim-Mcl-1 = inhibitors of Bim-Mcl-1 interaction, human. inhibition, % at 10 µM. Bead-based flow cytometry, Bim peptide-Mcl-1 binding. 190,000 tested, 0.1% active. Q07820; in the data active = inhibition above about 40%;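 note: 0% = no compound tracer wells and 100% = peptide blocker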
# Target sequence (Q07820 whole entry, looked up): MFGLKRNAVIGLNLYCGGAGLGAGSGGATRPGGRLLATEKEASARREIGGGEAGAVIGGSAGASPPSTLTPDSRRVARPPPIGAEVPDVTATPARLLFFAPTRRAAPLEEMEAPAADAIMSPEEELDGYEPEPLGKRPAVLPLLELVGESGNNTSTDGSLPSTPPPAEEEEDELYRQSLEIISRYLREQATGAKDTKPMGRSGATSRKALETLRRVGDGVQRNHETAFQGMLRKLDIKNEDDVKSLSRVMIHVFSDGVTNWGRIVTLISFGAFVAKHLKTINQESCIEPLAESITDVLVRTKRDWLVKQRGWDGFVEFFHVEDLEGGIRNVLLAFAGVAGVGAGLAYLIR
# MCL1-BIM inh = inhibitors of human MCL1 binding to BIM-BH3 peptide; Q07820; GST-MCL1 / FITC-Bim-BH3 fluorescence polarization; inhibition, % at 10.9 µM; 320,000 tested, 0.68% active; AID 2057;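 active = inhibition above the mean inhibition of all tested compounds plus 3 SD, set per campaign, cut at about 40% in these data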;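 note: 0% = DMSO wells and 100% = unlabeled Bim-BH3 peptide control; higher means more loss of mP so more displacement of Bim peptide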
# Mcl1 Bid PPI = disrupts binding of human Mcl-1 to Bid peptide; Q07820; inhibition, % at 21.7 µM; 220,000 tested, 0.97% active; AID 1021; TR-FRET Mcl-1/Bid-Dy647 peptide binding, 1536-well;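 active = compounds that cut the binding signal by more than half at the single screening dose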;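 note: His-tagged Mcl-1 with europium anti-His antibody binding Bid BH3 peptide; 0% = Mcl-1 plus peptide wells and 100% = peptide-only wells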
# eIF4E 4G PPI = eIF4E/eIF4G interaction inhibition in translation initiation; TR-FRET eIF4E-eIF4GI(517-606) binding, 2 h; 220,000 tested, 0.37% active; inhibition, % at 21.7 µM; P63073+Q04637;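 active = inhibition above about 30%, limit read from the data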;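 note: 0% = full FRET control wells and 100% = background wells lacking eIF4GI fragment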
# 14-3-3 Bad inh = disrupts binding of bovine 14-3-3 zeta to phospho-Bad peptide; TR-FRET 14-3-3zeta/Dy647-pBad peptide displacement, 1 h; inhibition, % at 21.7 µM; 220,000 tested, 0.71% active; P63103;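 active = inhibition above about 70%, limit read from the data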;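 note: 0% = full 14-3-3 plus peptide FRET controls and 100% = background without 14-3-3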
# Target sequence (P63103 whole entry, looked up): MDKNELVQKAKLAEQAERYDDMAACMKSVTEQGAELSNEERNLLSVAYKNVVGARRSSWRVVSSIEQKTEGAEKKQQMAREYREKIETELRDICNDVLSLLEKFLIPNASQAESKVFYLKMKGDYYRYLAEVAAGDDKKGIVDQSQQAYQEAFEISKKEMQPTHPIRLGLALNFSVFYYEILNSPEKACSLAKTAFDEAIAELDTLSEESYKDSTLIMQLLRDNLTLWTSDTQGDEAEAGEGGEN
# Mcl1-Noxa inh = disrupts binding of human Mcl-1 to Noxa peptide; inhibition, % at 21.7 µM; TR-FRET Mcl-1/Noxa peptide binding, 2 h; Q07820; AID 1022; 220,000 tested, 1.5% active;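 active = compounds that cut the protein-peptide binding signal by more than 50% relative to plate controls in a single-dose test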;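 note: His-tagged Mcl-1 with rhodamine Noxa BH3 peptide and terbium anti-His antibody; 0% = Mcl-1 plus Noxa peptide wells and 100% = peptide-only wells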
# An asterisk follows results filed as active; . = not tested or not shown; [ ] = another dose, or the depositor's remark.
SMILES,Bim-Mcl-1,MCL1-BIM inh,Mcl1 Bid PPI,eIF4E 4G PPI,14-3-3 Bad inh,Mcl1-Noxa inh
CCn1c(=O)c(-[n+]2ccccc2)c(O)c2ccccc21,-4,-1,-14,3,72*,8
Cc1nn(Cc2ccccc2)c(C)c1NC(=O)CSc1nc2c(c(C(F)(F)F)n1)CCc1ccccc1-2,3,-8,64*,8,33,-15
Oc1ccc(C23CCCC2C2(CCCC2)c2ccc(O)cc2O3)c(O)c1 (configuration not stated),.,-1,.,.,.,.
CN1CCN(S(=O)(=O)c2ccc(NC(=S)NC(=O)c3ccc(Cl)cc3)cc2)CC1,-7,.,2,0,0,84*
CC(=O)c1ccc(NC(=O)C(C)Sc2nnc(C3CCCCC3)o2)cc1 (configuration not stated),.,5,.,.,.,.
CCOc1c(Cl)cc(C(=O)Nc2cccc(C(=O)O)c2)cc1Cl,13,6,-20,-1,-9,4
Cc1ccc(-c2cc(-c3ccccc3Cl)c(C#N)c(N)n2)o1,1,23,28,2,-10,60*
CCOc1ccccc1-n1c(=O)c2ccccc2c2ccccc2c1=O,6,-3,54*,-8,-7,10
CCOC(=O)c1ccc(NC(=O)N2CCN(c3cccc(OC)c3)CC2)cc1,-3,-1,-7,1,0,5
CCCN(CCC)C(=O)CSc1nc2n[nH]c(C)c2c(=N)n1-c1ccc(OCC)cc1,-6,0,-33,-4,-2,-4
COc1cc(/C=C/C(=O)c2ccc(NS(=O)(=O)c3ccc(C)cc3)cc2)cc(OC)c1O,4,2,4,1,2,56*
O=C(O)c1cccc(N2C(=O)/C(=C/c3ccc(SCc4ccc(Cl)cc4)o3)SC2=S)c1,11,.,84*,49*,85*,89*
N#Cc1cc([N+](=O)[O-])cnc1N(CCO)CCO,-5,4,3,0,6,13
COc1ccc(CN2C(=O)/C(=C/c3ccc(-c4ccc(Cl)c(C(=O)O)c4)o3)SC2=S)cc1,13,.,99*,65*,77*,92*
CN(C(=O)NC1CCCCC1)c1ccccc1,51*,2,-25,-2,-6,-7
Cc1ccc(NC(=O)CN(C)S(=O)(=O)c2ccc(Cl)s2)c(O)c1,.,0,.,.,.,.
S=c1nc(-c2cc(Cl)ccc2Cl)[nH][nH]1,0,34,58*,2,-6,50
O=C(Cc1cccs1)N=Nc1c(O)[nH]c2ccc(Br)cc12,.,4,-4,-4,-12,44
O=C(Cc1ccccc1F)NCC1(N2CCOCC2)CCCCC1,.,4,-11,-2,-8,60*
COc1cc(C=Nc2cccc(C)c2)c(O)c([N+](=O)[O-])c1,53*,13,-81,-1,-6,39
O=C(O)COc1ccc(/C=N/NC(=O)c2ccc(-c3csc(Nc4ccc(Cl)cc4)n3)cc2)cc1,.,.,95*,72*,94*,88*
COc1ccc(C(=O)Oc2cccnc2)cc1OC,-2,-1,-39,-5,73*,14
CCOc1cc(CN2CCSCC2)ccc1O,-3,8,23,1,74*,26
COCCN1C(=O)N(c2cccc(C)c2)C(=O)C1CC(=O)Nc1ccc(F)cc1 (configuration not stated),0,1,-17,4,93*,10
CC(OC(=O)/C=C/c1ccccc1)C(=O)Nc1cccc(C#N)c1 (configuration not stated),.,-2,.,.,.,.
SMILES,Bim-Mcl-1,MCL1-BIM inh,Mcl1 Bid PPI,eIF4E 4G PPI,14-3-3 Bad inh,Mcl1-Noxa inh
CCOC(=O)N1CCN(CC(=O)Nc2ccc(F)cc2F)CC1,-4,1,-31,-1,-3,5
Cc1ccc(S(=O)(=O)N(C)C)cc1NC(=O)CN1CCCC1,.,-19,.,.,.,.
O=c1[nH][nH]cc1C=NCc1cccc(C(F)(F)F)c1,0,2,-12,0,-7,-12
C=C(C)C(=O)Nc1cccc(C2=NOC3(C2)C[C@@H](C(N)=O)N(C(=O)c2ccc(Cl)cc2)C3)c1 (some centres not stated),.,14,-98,10,31,75*
O=C(CSc1nnc(Cc2ccccc2)n1Cc1ccccc1)NCc1ccco1,-4,-8,-10,7,-10,-7
COC(=O)c1ccccc1NC(=O)Cn1cnc2c1c(=O)n(C)c(=O)n2C,.,0,.,.,.,.
O=C(NCCC1CCCCN1S(=O)(=O)c1ccc(F)cc1)C(=O)Nc1ccccc1 (configuration not stated),.,9,.,.,.,.
COc1ccc(/C=N/Nc2ncnc3c2[nH]c2ccccc23)c(OC)c1OC,-5,-9,49,-5,49,55*
CN(C)CCN(C(=O)c1ccccc1Cl)c1nc2c(Cl)cccc2s1,-4,0,57*,-2,-3,-7
COc1ccc([C@H]2CC(=O)C=C(c3cccc(C(C)C)c3)C2)cc1OC,.,1,.,.,.,.
CC1=CC(=C2C(=O)c3ccccc3C2=O)C=C(C)N1Cc1ccco1,4,14,-18,-1,-11,64*
CC1(C)CC(=O)c2cnc3c(C#N)cnn3c2C1,1,-2,53*,7,-1,18
COc1cc(C)c(CNc2cc(C)cc(C)c2)cc1C,-2,-2,-16,0,12,-6
COc1ccc(S(=O)(=O)Nc2c(C)nc3nc[nH]n3c2=O)cc1,-4,0,66*,1,-19,7
COc1ccc2c(c1)CCCC21NC(=O)N(CC(=O)c2cc(F)ccc2F)C1=O (configuration not stated),.,0,.,.,.,.
Cc1cccc(C(=O)NC(C)C(c2cccs2)N2CCOCC2)c1 (configuration not stated),.,3,-11,97*,-5,-6
Cc1ccc(O)c(N=Cc2cc(Cc3ccccc3)cc([N+](=O)[O-])c2O)c1,-1,.,-89,9,36,56*
CCOC(=O)CNC(=O)C1CCN(S(=O)(=O)c2ccc(-c3nn[nH]n3)cc2)CC1,.,5,.,.,.,.
N#C/C(=C\c1ccc(OC(=O)c2ccc(Br)s2)cc1)c1nc2ccccc2[nH]1,5,-2,19,34*,61,33
COc1cccc(CNS(=O)(=O)c2ccc3c(c2)C(C)(C)C(=O)N3C)c1,.,0,.,.,.,.
Cc1ccccc1SC1CCN(Cc2nc(C3CC3)no2)CC1,-2,9,-15,3,-6,11
O=C(NNC(=O)C1CCN(Cc2ccccc2)CC1)c1cccs1,0,-2,-24,0,73*,1

# From PubChem BioAssay
